Results filed as inconclusive are left out. A number with no mark means an inactive call. Active and inactive are the calls of the source. The call rests on the fitted dose curve.
On the % scale 0 is the no-effect control and ±100 the full control effect.

Test system in the first assay: not listed separately
In words: Natriuretic polypeptide receptor (hNpr1) antagonism - Pilot counterscreen GloSensor control cell line (AID 1347045). The following applies: HEK293 cGMP GloSensor cells, SNP-stimulated luminescence, 20 min; series mostly up to 38.3 µM; activity change, negative = inhibition: at the top concentration. A digest of the protocol:
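Luminescence was read before and 20 min after adding 50 uM SNP, which stimulates soluble guanylyl cyclase. The HEK293 cells expressing the GloSensor cGMP sensor had been preloaded with 2% reagent for 2 h and treated with compound.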
Background: Counterscreens check selectivity or assay interference.
Take `N=c1ccn2c(n1)O[C@H]1[C@H](O)[C@@H](CO)O[C@H]12`: the “activity change, negative = inhibition” value was 9.11%.
Turning to `CCC1C(=O)OCC1Cc1cncn1C` (stereo unspecified), the Potency result is “inactive”.
For `C=CC(N)CCC(=O)O` (stereo unspecified), the “activity change, negative = inhibition” value is 0.73%.

The target of another assay is Atrial natriuretic peptide receptor 1 (Homo sapiens) (UniProt P16066). The assay can be described thus: Natriuretic polypeptide receptor (hNpr1) antagonism - Pilot screen (AID 1347049).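 Further: agonist-evoked cGMP luminescence read 20 min after hNppA addition.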 To be noted: hNpr1 cells, antagonist mode cGMP read-out; series mostly up to 57.5 µM; activity change, negative = inhibition: at the top concentration. An outline of the steps: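 HEK293 cells co-expressing hNpr1 and the GloSensor pGS-40F cGMP luciferase sensor were preloaded with 2% GloSensor reagent for 2 h. Compounds were added for 30 min at room temperature, then cells were stimulated with 0.1 nM hNppA for 20 min before luminescence readout.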
Chain of Atrial natriuretic peptide receptor 1 (Homo sapiens) (P16066 whole entry, looked up): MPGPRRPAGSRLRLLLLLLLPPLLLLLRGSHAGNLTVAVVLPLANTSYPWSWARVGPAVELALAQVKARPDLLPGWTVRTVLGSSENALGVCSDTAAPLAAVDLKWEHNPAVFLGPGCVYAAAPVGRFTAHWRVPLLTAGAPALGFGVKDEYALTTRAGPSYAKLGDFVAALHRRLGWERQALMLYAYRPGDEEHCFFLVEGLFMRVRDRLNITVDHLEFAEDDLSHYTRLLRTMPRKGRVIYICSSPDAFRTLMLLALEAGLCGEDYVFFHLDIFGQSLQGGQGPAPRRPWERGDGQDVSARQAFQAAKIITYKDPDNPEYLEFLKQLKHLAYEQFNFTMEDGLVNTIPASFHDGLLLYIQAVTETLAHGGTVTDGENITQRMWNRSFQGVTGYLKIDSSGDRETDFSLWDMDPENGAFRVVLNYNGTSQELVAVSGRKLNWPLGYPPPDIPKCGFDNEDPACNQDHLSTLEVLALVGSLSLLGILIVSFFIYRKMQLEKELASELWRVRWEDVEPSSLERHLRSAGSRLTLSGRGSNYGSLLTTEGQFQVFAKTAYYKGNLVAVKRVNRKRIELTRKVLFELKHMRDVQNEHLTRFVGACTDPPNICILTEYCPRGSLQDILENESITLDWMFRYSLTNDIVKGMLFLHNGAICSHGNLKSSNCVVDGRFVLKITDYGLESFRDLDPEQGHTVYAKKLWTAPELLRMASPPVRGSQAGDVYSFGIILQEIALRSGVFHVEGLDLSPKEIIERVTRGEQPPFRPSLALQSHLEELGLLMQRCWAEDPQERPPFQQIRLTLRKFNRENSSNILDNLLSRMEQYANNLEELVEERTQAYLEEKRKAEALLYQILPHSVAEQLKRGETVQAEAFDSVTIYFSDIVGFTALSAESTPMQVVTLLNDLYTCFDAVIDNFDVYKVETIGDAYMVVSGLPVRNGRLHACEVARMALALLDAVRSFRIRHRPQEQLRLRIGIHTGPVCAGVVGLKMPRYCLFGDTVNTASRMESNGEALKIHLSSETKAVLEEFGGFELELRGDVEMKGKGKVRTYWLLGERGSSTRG
For `N=c1ccn2c(n1)O[C@H]1[C@H](O)[C@@H](CO)O[C@H]12`, the “activity change, negative = inhibition” value is 2.95%.
Regarding `CCC1C(=O)OCC1Cc1cncn1C` (stereo unspecified), the Potency entry was “inactive”.
With `C=CC(N)CCC(=O)O` (stereo unspecified), the “activity change, negative = inhibition” value was 0.0066%.

For the origin of these results see PubChem BioAssay (NCATS).
